This passage reports inhibition results from PubChem BioAssay AID2313 (Broad Institute, 2010).

Out of some 22,000 compounds screened, about 460 (2.1%) were called active. Not shown: some 2% with an inconclusive outcome. The sample as a whole holds a higher share of actives than the screen did. Values without a mark were called inactive.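 How the source made its calls: active means mean inhibition across valid replicates above about 65% (limit read from the data); inconclusive means mean under the limit, yet half or more replicates past it; inactive means the rest.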

This assay is described as follows: Hedgehog pathway signaling inhibitors, primary screen, luminescence, Shh-LIGHT2 cells, Gli-luciferase (AID 2313).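 Further: pathway switched on by Shh-conditioned medium diluted 1 in 25 in low serum.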 The note with it: Shh-LIGHT2 Gli-luciferase reporter, 30 h; stronger effect = higher value.
As usually defined, the inhibition is the change of the read-out against control, counted positive when it falls. Consider `CCOC(=O)c1cc2ccccc2nc1C`, for which the inhibition was -33.8%.

`CC(=O)Nc1ccc(Nc2c3c4c(cccc4[nH]c2=O)C(=O)c2ccccc2-3)cc1`: the inhibition is 88.2% (active).

Turning to `COc1ccc(NC(=O)Nc2ccc3c(c2)CC(=O)N([C@@H](C)CO)C[C@@H](C)[C@@H](CN(C)Cc2ccc(Cl)c(Cl)c2)O3)cc1`, the inhibition was 38.8%.

Regarding `Cc1noc(C)c1NC(=O)Nc1cccc2c1O[C@@H](CN(C)C(=O)Nc1ccc(C(F)(F)F)cc1)[C@@H](C)CN([C@@H](C)CO)C2=O`, the inhibition was 1.09%.

With `NC(=S)c1cnn2c(C(F)(F)F)cc(C(F)(F)F)nc12`, the inhibition is -19.5%.

Turning to `Cc1noc(C)c1S(=O)(=O)N(C)C[C@@H]1Oc2c(NS(=O)(=O)c3cn(C)cn3)cccc2C(=O)N([C@H](C)CO)C[C@@H]1C`, the inhibition is -16%.

As for `C[C@H]1CN([C@@H](C)CO)C(=O)Cc2cc(N(C)C)ccc2O[C@@H]1CN(C)Cc1ccc(-c2ccccc2)cc1`, the inhibition was 33.2%.

In the case of `Cc1ccc(S(=O)(=O)N(C)C[C@@H]2Oc3c(NC(=O)Nc4ccccc4)cccc3C(=O)N([C@H](C)CO)C[C@H]2C)cc1`, the inhibition is -14.6%.

In the case of `C[C@H]1CN([C@@H](C)CO)C(=O)Cc2cc(NC(=O)C3CC3)ccc2O[C@H]1CN(C)S(=O)(=O)c1ccc(Cl)cc1`, the inhibition was 30.4%.

For `Cc1noc(C)c1NC(=O)Nc1ccc2c(c1)C(=O)N([C@H](C)CO)C[C@@H](C)[C@@H](CN(C)C(=O)NC(C)C)O2`, the inhibition is -44%.

For `COc1ccc(CNC(=O)c2c(C)oc3c2cc(OC(C)=O)c2ccccc23)cc1`, the inhibition was -2.05%.

For `C[C@@H]1CN([C@H](C)CO)C(=O)c2cccc(NC(=O)Nc3cccc4ccccc34)c2O[C@@H]1CN(C)Cc1ccccc1`, the inhibition was 0.787%.

Turning to `CCCN(C)C[C@@H]1OCCCC[C@@H](C)Oc2ccc(NC(=O)CCCN(C)C)cc2C(=O)N([C@H](C)CO)C[C@@H]1C`, the inhibition is -7.4%.

With `C[C@H]1CN([C@@H](C)CO)C(=O)c2cccc(NS(=O)(=O)c3cccs3)c2O[C@H]1CN(C)C(=O)Nc1ccccc1`, the inhibition is 26.6%.

For the compound `O=C1C(c2ccccc2)CCCC1c1ccccc1` (stereo not given), the inhibition was 22.1%.

As for `Oc1ccc(-n2cccc2)cc1`, the inhibition was 30.8%.

As for `O=C(OC1=CC(=O)c2cccc3cccc1c23)c1ccccc1`, the inhibition was -20.2%.

In the case of `CCCN(C)C[C@@H]1OCCCC[C@@H](C)Oc2ccc(NS(=O)(=O)c3c(C)noc3C)cc2C(=O)N([C@H](C)CO)C[C@@H]1C`, the inhibition was 35.2%.

With `CCC(=O)O[C@]1(C(=O)CCl)[C@@H](C)CC2C3CCC4=CC(=O)C=C[C@]4(C)[C@@]3(F)[C@@H](O)C[C@@]21C` (stereo not given in full), the inhibition was 79.4% (active).

As to `C[C@H](CO)N1C[C@H](C)[C@H](CN(C)C(=O)NC2CCCCC2)Oc2c(NC(=O)C3CC3)cccc2C1=O`, the inhibition was -11.9%.

As for `C[C@H](CO)N1C[C@H](C)[C@@H](CN(C)Cc2ccccc2)Oc2ccc(NC(=O)CCCN(C)C)cc2C1=O`, the inhibition was -0.759%.

Regarding `O=C(Oc1cccc(C(F)(F)F)c1)c1cc2ccc3ccccc3c2s1`, the inhibition was -31.9%.

In the case of `Cc1cc(C)n2nc(-c3ccc(C(C)(C)C)cc3)cc2n1`, the inhibition was -92.6%.

On to `C[C@@H]1CN([C@H](C)CO)C(=O)c2cccc(NS(=O)(=O)c3ccc(F)cc3)c2O[C@H]1CN(C)Cc1ccc(Oc2ccccc2)cc1`, for which the inhibition is 23.1%.

Regarding `COc1ccc(S(=O)(=O)Nc2ccc3c(c2)CC(=O)N([C@H](C)CO)C[C@@H](C)[C@@H](CN(C)S(=O)(=O)c2ccc(F)cc2)O3)cc1`, the inhibition is -24.3%.

Turning to `Cc1ccc(Nc2nc(C)cc(C)c2C(N)=O)cc1`, the inhibition was -37.3%.

As to `C[C@@H]1CN([C@@H](C)CO)C(=O)c2cccc(NC(=O)c3nc4ccccc4s3)c2O[C@@H]1CN(C)Cc1ccc(Cl)c(Cl)c1`, the inhibition was -17.7%.

Regarding `C[C@@H]1CN([C@H](C)CO)C(=O)c2cccc(NC(=O)c3nc4ccccc4s3)c2O[C@H]1CN(C)S(=O)(=O)c1ccc(Cl)cc1`, the inhibition was 11%.

For the compound `COc1ccc(S(=O)(=O)N(C)C[C@@H]2Oc3ccc(NC(=O)CCN4CCOCC4)cc3CC(=O)N([C@@H](C)CO)C[C@@H]2C)cc1`, the inhibition was 12.6%.

With `COc1ccc(NC(=O)Nc2ccc3c(c2)CC(=O)N([C@@H](C)CO)C[C@@H](C)[C@@H](CN(C)Cc2ccc(C(F)(F)F)cc2)O3)cc1`, the inhibition is 13.9%.

`CC(C)NC(=O)N(C)C[C@@H]1Oc2ccc(N(C)C)cc2C(=O)N([C@@H](C)CO)C[C@H]1C`: the inhibition was -15.2%.

Turning to `C=C1C(=O)OC2/C=C(\C)CC3C=C(CC/C=C(\C)CCC12)C(=O)O3` (stereo not given), the inhibition is 39.9%.

Take `Cc1ccc(S(=O)(=O)N(C)C[C@@H]2Oc3c(NC(=O)C4CC4)cccc3C(=O)N([C@H](C)CO)C[C@H]2C)cc1`: the inhibition was -12.6%.

Consider `COc1ccc(NC(=S)SC)cc1OC`, for which the inhibition is -54.6%.

Consider `CC(C)NC(=O)N(C)C[C@H]1Oc2c(NS(=O)(=O)c3cccs3)cccc2C(=O)N([C@H](C)CO)C[C@H]1C`, for which the inhibition was -35.4%.

As for `COc1ccc(NC(=O)Nc2cccc3c2O[C@H](CN(C)Cc2ccc(Cl)c(Cl)c2)[C@H](C)CN([C@@H](C)CO)C3=O)cc1`, the inhibition was 51.9%.

With `COc1ccc(S(=O)(=O)Nc2cccc3c2O[C@H](CN(C)C(=O)NC(C)C)[C@H](C)CN([C@H](C)CO)C3=O)cc1`, the inhibition is 4.9%.

On to `C[C@@H]1CCCCO[C@@H](CN(C)C(=O)CCC(F)(F)F)[C@@H](C)CN([C@H](C)CO)C(=O)c2cc(NC(=O)Nc3ccccc3)ccc2O1`, for which the inhibition was -0.845%.

As to `C1=C(c2cccs2)CC(c2cccs2)=NN=C1c1cccs1`, the inhibition was -1.01%.

For the compound `C[C@@H]1CN([C@H](C)CO)C(=O)c2cc(NC(=O)CCN3CCOCC3)ccc2O[C@H]1CN(C)Cc1ccc(Oc2ccccc2)cc1`, the inhibition was -15%.

On to `C[C@@H]1CCCCO[C@H](CN(C)S(=O)(=O)c2ccc(Cl)cc2)[C@@H](C)CN([C@H](C)CO)C(=O)c2cc(NC(=O)Nc3ccc4c(c3)OCO4)ccc2O1`, for which the inhibition is -3.15%.

Regarding `CC(C)(C)c1ccc(Cn2c(=N)n(CC(=O)O)c3ccccc32)cc1`, the inhibition was -5.52%.

Take `Cc1noc(C)c1NC(=O)Nc1ccc2c(c1)C(=O)N([C@@H](C)CO)C[C@H](C)[C@H](CN(C)S(=O)(=O)c1ccc(Cl)cc1)O2`: the inhibition was -26.2%.

`COc1ccc(NC(=O)Nc2ccc3c(c2)CC(=O)N([C@H](C)CO)C[C@H](C)[C@H](CN(C)S(=O)(=O)c2ccc(OC)cc2)O3)cc1`: the inhibition is 15.7%.

Turning to `C[C@H](CO)N1C[C@H](C)[C@H](CN(C)S(=O)(=O)c2cccs2)Oc2ccc(NC(=O)Nc3ccccc3)cc2C1=O`, the inhibition is -3.56%.

Consider `COc1ccc(S(=O)(=O)Nc2cccc3c2O[C@@H](CN(C)S(=O)(=O)c2ccccc2)[C@@H](C)CN([C@@H](C)CO)C3=O)cc1`, for which the inhibition was -0.37%.

Consider `C[C@@H]1CN([C@H](C)CO)C(=O)c2cccc(NS(=O)(=O)c3ccc(Cl)cc3)c2O[C@H]1CN(C)C(=O)NC1CCCCC1`, for which the inhibition was -17%.

Consider `CC(C)NC(=O)N(C)C[C@@H]1Oc2ccc(NS(=O)(=O)c3cn(C)cn3)cc2C(=O)N([C@@H](C)CO)C[C@@H]1C`, for which the inhibition was 8%.

As for `CCOc1cc(/C=C2\SCOC2=O)ccc1O`, the inhibition is -11.1%.

For the compound `C[C@@H]1CN([C@H](C)CO)C(=O)Cc2cc(NC(=O)Cn3cnnn3)ccc2O[C@H]1CN(C)CC1CCCCC1`, the inhibition is -28.8%.

`S=c1nc2c(cnn2-c2ccccc2)c(Nc2ccccc2)[nH]1`: the inhibition is -7.49%.

As for `COc1ccc(S(=O)(=O)N(C)C[C@H]2Oc3ccc(NC(=O)C4CC4)cc3CC(=O)N([C@@H](C)CO)C[C@@H]2C)cc1`, the inhibition is -32.4%.

Consider `CC(C)NC(=O)N(C)C[C@@H]1Oc2c(NC(=O)c3cnccn3)cccc2C(=O)N([C@@H](C)CO)C[C@@H]1C`, for which the inhibition is 2.03%.

Consider `C[C@H](CO)N1C[C@H](C)[C@@H](CN(C)S(=O)(=O)c2ccc(Cl)cc2)Oc2ccc(NS(=O)(=O)c3cn(C)cn3)cc2C1=O`, for which the inhibition is 25.4%.

With `C[C@H](CO)N1C[C@H](C)[C@H](CN(C)S(=O)(=O)c2ccccc2)Oc2c(NC(=O)Nc3ccccc3)cccc2C1=O`, the inhibition was 14.8%.

Regarding `C[C@H](CO)N1C[C@H](C)[C@@H](CN(C)C(=O)Nc2ccc3c(c2)OCO3)Oc2c(cccc2N(C)C)C1=O`, the inhibition is -27%.

As for `COc1ccc(NC(=O)N(C)C[C@@H]2Oc3c(NC(=O)NC4CCCCC4)cccc3C(=O)N([C@H](C)CO)C[C@H]2C)cc1`, the inhibition is -15.5%.

Take `C[C@@H]1CCCCO[C@H](CN(C)Cc2ccc(Cl)c(Cl)c2)[C@@H](C)CN([C@H](C)CO)C(=O)c2cc(NS(=O)(=O)c3cn(C)cn3)ccc2O1`: the inhibition is -46.4%.

Regarding `O=C(Nc1ccccc1)Nc1cc(C2CC2)nn1-c1ccccc1`, the inhibition was -37.7%.

As to `C[C@@H]1CN([C@H](C)CO)C(=O)Cc2cc(NC(=O)CCCN(C)C)ccc2O[C@H]1CN(C)CC1CCCCC1`, the inhibition was 18.8%.

`S=C(NCC1CC1)Nc1ccc(Cl)cc1`: the inhibition was -35.4%.

As to `C[C@@H]1CN([C@@H](C)CO)C(=O)c2cccc(NC(=O)NC3CCCCC3)c2O[C@@H]1CN(C)CC1CCCCC1`, the inhibition is -35.3%.

For the compound `Cc1ccc(S(=O)(=O)N(C)C[C@H]2Oc3c(NS(=O)(=O)c4ccc(Cl)cc4)cccc3C(=O)N([C@H](C)CO)C[C@@H]2C)cc1`, the inhibition was -17.4%.

With `C[C@@H]1CN([C@@H](C)CO)C(=O)c2cccc(NC(=O)c3cnccn3)c2O[C@H]1CN(C)S(=O)(=O)c1cccs1`, the inhibition is 36.2%.

`COc1ccc(NC(=O)Nc2ccc3c(c2)C(=O)N([C@@H](C)CO)C[C@H](C)[C@H](CN(C)CC2CCCCC2)O3)cc1`: the inhibition is -5.89%.
